From the OligoGym collection
Note: reference of the scale not given here.

These sequences were tested against MIS12 (assay: pooled miR-30 sensor sort-seq; sequence = guide strand). Conditions: shRNA.
TTAGTACATAATTCAGTCTTGT showed a sensor-assay potency score (higher = more potent) of -0.329. TTCAGTCTTGTACTTCTCCTGT gave a sensor-assay potency score (higher = more potent) of 0.0481. TGAAATGCAATGTAGATCCGAA showed a sensor-assay potency score (higher = more potent) of 0.0164. With TATGATTCTACTTTTTGACAGG the sensor-assay potency score (higher = more potent) was -0.668. For TAATTCTGCAAGAAGGGCCTGC, the sensor-assay potency score (higher = more potent) was 0.0971. Sequence TAATGTTCTGTAGTTTTCTGGA has a sensor-assay potency score (higher = more potent) of -0.154. TTGAAATGCAATGTAGATCCGA showed a sensor-assay potency score (higher = more potent) of 0.852. Sequence TTGGTTTGAACAGTCACTGGTA has a sensor-assay potency score (higher = more potent) of 0.981.

Each sequence was assayed against MKNK2 in the same assay as above. Conditions: shRNA.
TAGGACGTTCCTGTGTCCCTGG showed a sensor-assay potency score (higher = more potent) of 0.366. Work on TTGAGTTTGATGCCGCTGCCCA yielded a sensor-assay potency score (higher = more potent) of -0.98. Work on TTTGTTATGCAGAAAGTCCAAG yielded a sensor-assay potency score (higher = more potent) of -0.811. With TAGATGCTAGCCTCCTCGCTGA the sensor-assay potency score (higher = more potent) was -0.602. TCCAGCTCGTTGAAGTGCCGGC gave a sensor-assay potency score (higher = more potent) of -1.11. For ATCAGCTCTAGGACGTTCCTGT, the sensor-assay potency score (higher = more potent) was -0.0446. TTGATGCAGGTCTGCACTCGGG gave a sensor-assay potency score (higher = more potent) of -1.43. In the case of TTCCTCTGCAGGACCATGGGAG, the sensor-assay potency score (higher = more potent) is reported as -0.448. TTGTCGGGGAACTCGTACTTGC gave a sensor-assay potency score (higher = more potent) of -1.05. Work on TTATGCAGAAAGTCCAAGGCGC yielded a sensor-assay potency score (higher = more potent) of -0.181. TGATGCAGGTCTGCACTCGGGC was tested, and the sensor-assay potency score (higher = more potent) was -1.01. TCAAACAGCATGTTCTGGCAGG showed a sensor-assay potency score (higher = more potent) of -0.787.

These sequences were tested against MLL in the same assay as above. Conditions: shRNA.
For TTGTTTAAGACTCTTACTCTTC, the sensor-assay potency score (higher = more potent) was -0.426. For TTTTCGTCGTTCTAGATCCAAA, the sensor-assay potency score (higher = more potent) was -1.11. For TATCTCTGGAACTAGATCCCAT, the sensor-assay potency score (higher = more potent) was 0.126. TAAGACATGATCAACTACTTTG gave a sensor-assay potency score (higher = more potent) of -0.602. TCGGTGTAGACTCTAATCGGGC showed a sensor-assay potency score (higher = more potent) of -1.36. With TTCTGTTGTAGGCAGCTGCTGA the sensor-assay potency score (higher = more potent) was -0.148. With TTAAAGTCCACTCTGATCCTGT the sensor-assay potency score (higher = more potent) was 0.574. With TATACTTTTAGAATCTTTCTTC the sensor-assay potency score (higher = more potent) was 0.988. TTCTGCTTCACAATCCTCCTTA was tested, and the sensor-assay potency score (higher = more potent) was 0.726. Sequence TTACTCTTCTCAATCTTGCAGA has a sensor-assay potency score (higher = more potent) of 0.352. In the case of TTTGCTTAGAACTATTGCCATT, the sensor-assay potency score (higher = more potent) is reported as -1.46.

Each sequence was assayed against MMADHC in the same assay as above. Conditions: shRNA.
Work on TTTCACTTGATAAAGGTTCTGC yielded a sensor-assay potency score (higher = more potent) of 0.549. TTTCTTGTTCAACAGGTGCATC was tested, and the sensor-assay potency score (higher = more potent) was -1.26. TTTTCTAAGAGCACTTCTCTTT gave a sensor-assay potency score (higher = more potent) of -0.6. TGAGGTGACAATCAAAACCTAT gave a sensor-assay potency score (higher = more potent) of -0.635. TTTGCCATTAGCTACTTCTGGA gave a sensor-assay potency score (higher = more potent) of -0.35. With TGTATTGCACACTCTACTCTGG the sensor-assay potency score (higher = more potent) was 0.407. Sequence TAATTTCTTGTTCAACAGGTGC has a sensor-assay potency score (higher = more potent) of -0.82. Work on TTGTGTTACAGTCAGAATCATT yielded a sensor-assay potency score (higher = more potent) of -1.32. TTCTTCTGTGAAGCAGTCCCAT gave a sensor-assay potency score (higher = more potent) of -0.488.
